Measurements taken from PubChem BioAssay AID1117319 (Southern Research Institute, 2015).
Out of some 260,000 compounds screened, about 1,500 (0.58%) were called active. Inconclusive results (about 5%) are left out.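 The calls were made as follows: active = inhibition above a set limit at one or more doses, reproduced on every date tested; inconclusive = results disagree between test dates, or hit never tested in dose response; inactive = the rest.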 Not all results are given here. Entries with a potency or affinity are not part of this list.

The compounds below were run against Virion infectivity factor (Human immunodeficiency virus type 1 group M subtype B (isolate BH10)) + Virion infectivity factor (Human immunodeficiency virus type 1 group M subtype B (isolate BRU/LAI)) + Virion infectivity factor (Human immunodeficiency virus type 1 group M subtype B (isolate PCV12)) + Virion infectivity factor (Human immunodeficiency virus type 1 group M subtype B (isolate HXB2)) + DNA dC->dU-editing enzyme APOBEC-3G (Homo sapiens) (UniProt P69720+P69721+P69722+P69723+Q9HC16) (assay: inhibitors of Vif binding to APOBEC3G peptide, primary screen, biochemical, TR-FRET, GST-Vif 1-94, biotin-A3G peptide, dose response retest (AID 1117319;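 also: Vif residues 1-94 fused to GST binding biotinylated APOBEC3G peptide 110-148; 0% = full assay without inhibitor and 100% = GST in place of GST-Vif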)). Conditions: hits give high values.

Compound	inhibition
CC(C)(C)c1cc(CCC(=O)N2CCNCC2)c(C(C)(C)C)cc1O	-5.87% (inactive)
Cc1ccc(S(=O)(=O)N2CCN(C(=O)c3cccc(-n4cccc4)c3)CC2)cc1	13.6% (inactive)
O=C(c1cccc(-n2cccc2)c1)N1CCN(S(=O)(=O)c2ccccc2Br)CC1	-0.78% (inactive)
CCc1cccc2c(SCC(=O)NCC3CCCO3)nc(-c3ccc(F)cc3)nc12 (stereo not drawn)	-2.63% (inactive)
O=C(NCCn1cc(SCc2ccccc2F)c2ccccc21)c1c(F)cccc1F	23.7% (inactive)
CCN(CC)c1ccc(/C=N/N2C(=O)c3ccccc3C2=O)cc1	0.19% (inactive)
CSc1ccc(/C=N/n2c(C)cc(C)cc2=O)cc1	-2.42% (inactive)
CC(C(=O)OCC(=O)N(C)C1(C#N)CCCCC1)N1C(=O)c2ccccc2C1=O (stereo not drawn)	-0.19% (inactive)
O=C1c2ccccc2CC1Sc1nnc(-c2ccncc2)o1 (stereo not drawn)	8.68% (inactive)
Fc1ccc(CSc2nnc(-c3ccccn3)o2)cc1	-5.79% (inactive)
COc1ccc(N=C2SC(C(=O)Nc3ccc(C(=O)O)cc3)CC(=O)N2Cc2cccs2)cc1 (stereo not drawn)	-11.4% (inactive)
Cc1ccc(C)c(NC(=O)C2CCN(S(=O)(=O)c3ccc4c(c3)NC(=O)CO4)CC2)c1	-1.93% (inactive)
COc1ccc(C(=O)CSc2nnc(-c3ccco3)n2C)cc1	7.51% (inactive)
Cc1ccc(C(=O)CSc2nnc(-c3ccco3)n2C)cc1	11.4% (inactive)
O=C(OC(C(=O)NCc1ccco1)c1ccc(Cl)cc1)c1cccs1 (stereo not drawn)	4.09% (inactive)
CC(C)(C)NC(=O)C(c1ccc(O)cc1)N(C(=O)CCC(=O)Nc1ccccn1)c1ccc(F)cc1 (stereo not drawn)	16.4% (inactive)
Cc1nc2ccc(NC(=O)N3CCCCC3)cc2nc1C	1.22% (inactive)
O=C(Nc1ccc2nsnc2c1)N1CCCCCC1	21.1% (inactive)
CCOC(=O)C1CCN(C(=O)Nc2ccc3nccnc3c2)CC1	-4.96% (inactive)
CCOC(=O)C1CCN(C(=O)Nc2ccc3nc(C)c(C)nc3c2)CC1	8.59% (inactive)
CCn1nnnc1NC(=O)c1cc(Cl)c(OC)c(Cl)c1	0.23% (inactive)
Cc1noc(C(=O)NCC2CCCO2)c1Cl (stereo not drawn)	2.96% (inactive)
COc1ccc(-n2nnc3c(SCC(=O)OCc4ccccc4)ncnc32)cc1	0.84% (inactive)
C=CCNC(=O)O/N=C/c1csc([N+](=O)[O-])c1	-6.03% (inactive)
CC(C)(C)c1ccc(C(=O)N/N=C/c2ccc(OCCCF)cc2)cc1	-1.58% (inactive)

Compound	inhibition
CCOc1ccccc1NCN1C(=O)c2ccccc2C1=O	-5.06% (inactive)
CCOc1ccc(NC2=CC(=O)C(=O)c3ccccc32)cc1	3.36% (inactive)
O=C(NC(=S)Nc1ccccc1O)c1cccnc1	-2.04% (inactive)
COc1ccccc1NC(=O)c1oc2ccccc2c1C	-8.43% (inactive)
COc1ccc(NC(=O)c2oc3ccccc3c2C)c(OC)c1	3.61% (inactive)
Cc1nn(-c2cccc(Cl)c2)nc1C(=O)Nc1cccc(C(=O)NC2CC2)c1	-8.35% (inactive)
O=[N+]([O-])c1cccc(N=Nc2ccc(O)cc2O)c1	5.74% (inactive)
O=[N+]([O-])c1ccc(N=Nc2ccc(O)cc2O)cc1	27.8% (inactive)
Oc1ccc(N=Nc2ccc3c(c2)OCCO3)c(O)c1	6.46% (inactive)
Oc1ccc(N=Nc2ccc(Br)cc2)c(O)c1	-5.68% (inactive)
Clc1cccc(CSc2nnc(-c3c[nH]c4ccccc34)o2)c1	-5.82% (inactive)
Cc1ccc(-c2nc(C#N)c(N3CCCCC3)o2)cc1	-10.2% (inactive)
CC(=O)N1CCc2ccc(NC(=O)c3c(-c4c(Cl)cccc4Cl)noc3C)cc21	-4.69% (inactive)
O=[N+]([O-])c1ccc2nc(C3CCCCC3)[nH]c2c1	-11.7% (inactive)
COc1cccc(C(=O)Nc2ccc3nc(N4CCOCC4)cc(C)c3c2)c1	-4.42% (inactive)
CN(C)/C=C/C(=O)c1ccc(Br)cc1	-1.28% (inactive)
O=C(NCCO)C1COc2ccccc2O1 (stereo not drawn)	-2.17% (inactive)
O=C(CSc1nnnn1C1CC1)N1CCN(c2ccccc2F)CC1	-1.62% (inactive)
On1nnc2c3ccccc3c3ccccc3c21	0.98% (inactive)
O=C(O)C1CCCCN1C(=O)c1ccc(S(=O)(=O)N2CCCCCC2)cc1 (stereo not drawn)	-3.6% (inactive)
COc1cc2c(cc1OC)C(=O)CCC2	-1.94% (inactive)
COc1ccc2c(c1)CCCC(Br)C2=O (stereo not drawn)	11.8% (inactive)
O=C(O)c1cccc2c1C(=O)c1ccc(N3CCN(Cc4ccc5c(c4)OCO5)CC3)cc1S2(=O)=O	1.13% (inactive)
Cc1cccc2cc(CN(CCCO)C(=O)Nc3ccc(Cl)cc3)c(=O)[nH]c12	13.2% (inactive)
C/C(=N\NC(=O)c1cc(C2CC2)nc2ccccc12)c1ccc(C)s1	5.05% (inactive)

Compound	inhibition
Cc1c(N=c2c(=O)c3ccccc3c2=O)c(=O)n(-c2ccccc2)n1C	23.7% (inactive)
CC1=CC(=Nc2c(C)n(C)n(-c3ccccc3)c2=O)C=C(C)C1=O	16.9% (inactive)
CCC(C)C1=CC(=Nc2c(C)n(C)n(-c3ccccc3)c2=O)C=C(C(C)CC)C1=O (stereo not drawn)	9.76% (inactive)
Cc1c(N=C2C=CC(=O)c3ccccc32)c(=O)n(-c2ccccc2)n1C	25% (inactive)
CC(=O)NC1=NN(C(C)=O)C(C)(c2cccs2)S1 (stereo not drawn)	2.86% (inactive)
Cc1cc(=O)oc2cc(NC(=O)c3ccnn3C)ccc12	-5.65% (inactive)
Cc1ccc(C)c(Cn2nnc3c(=O)[nH]c(C4CCN(S(=O)(=O)c5ccc(S(=O)(=O)NC6CC6)cc5)CC4)nc32)c1	-11.5% (inactive)
O=C(CN1CCN(S(=O)(=O)c2ccc(Cl)s2)CC1)N1CCOCC1	7.26% (inactive)
O=C(CN1CCN(S(=O)(=O)c2ccc(Cl)cc2)CC1)NCc1cccs1	0.29% (inactive)
CC(C)Nc1nc(-c2ccccc2)nnc1-c1ccccc1	-7.57% (inactive)
O=C(O)/C=C/C(=O)Nc1ccc(SC(F)(F)C(F)(F)C(F)(F)F)cc1	-1.48% (inactive)
CCN(CC)CCN1C(=O)c2ccccc2NC1c1ccc(F)cc1 (stereo not drawn)	1.63% (inactive)
CCN(CC)CCN1C(=O)c2ccccc2NC1c1ccc(C)cc1 (stereo not drawn)	0.09% (inactive)
CC/C(C)=N/Nc1ccc(S(=O)(=O)N2CCCC2)cc1[N+](=O)[O-]	0.9% (inactive)
CC1CCCN(C(=O)c2ccc(CNc3c(N4CCCCC4)c(=O)c3=O)cc2)C1 (stereo not drawn)	4.47% (inactive)
CC1CCN(C(=O)c2ccc(CNc3c(N4CCCC4)c(=O)c3=O)cc2)CC1	5.36% (inactive)
Cn1c(N)c(C(=O)COC(=O)C2CCC(C(C)(C)C)CC2)c(=O)n(C)c1=O (stereo not drawn)	15.1% (inactive)
Cn1c(N)c(C(=O)COC(=O)C2CCCC2)c(=O)n(C)c1=O	0.6% (inactive)
COc1ccc(S(=O)(=O)N2CCC3(CC2)CC(=O)c2ccccc2O3)cc1OC	5.1% (inactive)
C=CCN1C(=O)S/C(=C\c2ccc(N3CCOCC3)cc2C)C1=O	-1.96% (inactive)
CCN1C(=O)S/C(=C\c2ccc(N3CCOCC3)cc2C)C1=O	15.3% (inactive)
Cc1cc(=O)oc2c(CN3CCN(C)CC3)c(O)c(Cl)cc12	-0.71% (inactive)
COc1ccccc1NC(=S)NN1CCN(C)CC1	-0.89% (inactive)
Nc1ccc(C(=O)Nc2ccc3nc(-c4cccnc4)[nH]c3c2)cc1	1.2% (inactive)
O=C(Nc1ccc2ccccc2c1)c1cccnc1	-0.18% (inactive)

Compound	inhibition
CC/C(=N\NC(=O)CSc1ncccn1)c1ccc2c(c1)OCCO2	4.58% (inactive)
COc1ccc(-n2c(Cc3cc(=O)[nH]c(=O)[nH]3)nnc2SCC(=O)NC2CCCC2)cc1	2.26% (inactive)
COc1ccc2cc(CN(Cc3ccco3)C(=S)NCC3CCCO3)c(=O)[nH]c2c1 (stereo not drawn)	-22.6% (inactive)
CC(=O)Nc1ccc(S(=O)(=O)N2CCc3ccccc3C2)cc1	21.6% (inactive)
O=C(O)Cc1ccc(N=Cc2c(O)ccc3ccccc23)cc1	5.87% (inactive)
NS(=O)(=O)c1ccc(N=Nc2c(O)c(C(=O)O)cc3ccccc23)cc1	24.6% (inactive)
Cn1cnnc1SCC(=O)Nc1ccccc1C(=O)NC1CCCC1	7.03% (inactive)
CC(=O)Nc1cccc(C(=O)NCC2(N3CCCCC3)CCCCC2)c1	3.75% (inactive)
COc1ccc(Oc2ccc(C(F)(F)F)cc2NC(=O)c2ccc(OC)cc2)cc1	-13.5% (inactive)
Cc1ccccc1N1C(=O)C(Cl)=C(N2CCCCCC2)C1=O	4.9% (inactive)
CC(=O)c1cnc(N(C)C)s1	-3.71% (inactive)
Clc1cccc2sc(N3CCCCC3)nc12	0.64% (inactive)
CN1CCN(c2ncc(CN3C(=O)c4ccccc4C3=O)s2)CC1	1.36% (inactive)
CN1CCN(C2=C(Cl)C(=O)N(C3CCCCC3)C2=O)CC1	20.6% (inactive)
O=Cc1cnc(N2CCCCC2)s1	-7.46% (inactive)
O=C(CN1CCc2ccccc21)NN1CC(=O)N(c2ccccc2)CC1=O	1.28% (inactive)
CCOC(=O)c1ccc(NCc2ccncc2)cc1	-1.73% (inactive)
COC(CN1CCc2c(C)nc3c(C#N)cnn3c21)OC	1.49% (inactive)
CN(C)S(=O)(=O)c1cc(NC(=O)[C@H](Cc2ccccc2)N2C(=O)c3ccccc3C2=O)ccc1Cl	15.5% (inactive)
Nc1c(C(=O)Nc2ccc(Br)cc2)sc2nc(-c3ccco3)ccc12	4.88% (inactive)
NC(=O)c1sc2nc(-c3ccco3)ccc2c1N	25.6% (inactive)
N#Cc1ccc(CSc2nnc(-c3ccccc3)n2Cc2ccco2)cc1	3.24% (inactive)
Cc1ccc(-c2nnc(SCc3ccc(C#N)cc3)n2Cc2ccco2)cc1	21.2% (inactive)
